PubChem BioAssay (EPA / NIEHS)
Records with an inconclusive call do not appear. Calls of active or inactive are those of the source. Rule for the calls: active = hit-call score of the fitted dose curve at least 0.9, where 1 is the maximum; inconclusive = response in the unintended direction; inactive = score below 0.9.

Assays:
[1] = Tanguay_ZF_120hpf_MORT_legacy: (Legacy) Oregon State University Tanguay Lab 120 Hour Post-fertilization zebrafish Assay for Mortality (AID 2283633)
In short: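 Dechorionated Tropical 5D wild-type zebrafish embryos, one per well from 6 hpf, were statically exposed at 28C in the dark until 120 hpf (0.64% DMSO final). Mortality was scored as present/absent by brightfield microscopy, fitted positively versus DMSO.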

[2] = Tanguay_ZF_120hpf_AXIS_legacy: (Legacy) Oregon State University Tanguay Lab 120 Hour Post-fertilization zebrafish Assay for Body Axis Malformation (AID 2283635)
In short: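 Tropical 5D wild-type zebrafish embryos, dechorionated with pronase at 4 hpf, were placed singly in wells at 6 hpf and exposed statically to test chemical (0.64% DMSO final) at 28C until 120 hpf, then scored by brightfield for body axis defects.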

[3] = Tanguay_ZF_120hpf_EYE_legacy: (Legacy) Oregon State University Tanguay Lab 120 Hour Post-fertilization zebrafish Assay for Eye Malformation (AID 2283636);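 note: binary presence or absence of eye malformation scored by brightfield in 120 hpf larvae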
In short: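 5D wild-type embryos, pronase-dechorionated at 4 hpf; static exposure 6–120 hpf, 28C, dark; DMSO 0.64% final; 5uM trimethyltin chloride positive control. Binary eye-defect scoring at 120 hpf; dead embryos not scored.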

[4] = Tanguay_ZF_120hpf_SNOU_legacy: (Legacy) Oregon State University Tanguay Lab 120 Hour Post-fertilization zebrafish Assay for Snout Malformation (AID 2283637)
In short: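 Binary brightfield scoring of snout malformation at 120 hpf. Dechorionated 5D wild-type embryos, one per well, static exposure from 6 hpf at 28C, sealed and dark; final DMSO 0.64% (vol/vol), DMSO as baseline; 5uM trimethyltin chloride positive control.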

[5] = Tanguay_ZF_120hpf_JAW_legacy: (Legacy) Oregon State University Tanguay Lab 120 Hour Post-fertilization zebrafish Assay for Jaw Malformation (AID 2283638)
In short: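 Tropical 5D wild-type embryos, dechorionated with pronase at 4 hpf, were placed singly per well at 6 hpf and statically exposed at 28C until 120 hpf (0.64% DMSO final). Jaw malformation scored as present/absent by brightfield microscopy at 120 hpf, analyzed relative to DMSO.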

[6] = Tanguay_ZF_120hpf_PE_legacy: (Legacy) Oregon State University Tanguay Lab 120 Hour Post-fertilization zebrafish Assay for Pericardial Edema (AID 2283640)
In short: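 Tropical 5D wild-type zebrafish embryos were exposed statically to 120 hpf at 28C, sealed and foil-covered, in 0.64% DMSO final. Pericardial edema was scored present/absent by brightfield microscopy; dead embryos were not scored.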

[7] = Tanguay_ZF_120hpf_SOMI_legacy: (Legacy) Oregon State University Tanguay Lab 120 Hour Post-fertilization zebrafish Assay for Somite Malformation (AID 2283647)
In short: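 Tropical 5D wild-type zebrafish embryos, dechorionated with pronase at 4 hpf, were placed singly at 6 hpf and statically exposed until 120 hpf at 28C in 0.64% DMSO. Somite malformation was scored present/absent by brightfield microscopy versus DMSO.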

[8] = Tanguay_ZF_120hpf_PFIN_legacy: (Legacy) Oregon State University Tanguay Lab 120 Hour Post-fertilization zebrafish Assay for Pectoral Fin Malformation (AID 2283648);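 note: each larva judged yes or no for fin defect by brightfield with dead larvae skipped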
In short: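 Binary pectoral fin malformation call at 120 hpf by brightfield microscopy; 5D wild-type zebrafish, chorion removed at 4 hpf, one embryo per well from 6 hpf, static exposure at 28C; DMSO (0.64% final) as baseline.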

[9] = Tanguay_ZF_120hpf_CFIN_legacy: (Legacy) Oregon State University Tanguay Lab 120 Hour Post-fertilization zebrafish Assay for Caudal Fin Malformation (AID 2283649)
In short: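 Tropical 5D wild-type embryos, dechorionated with pronase at 4 hpf, were placed singly in wells at 6 hpf and statically exposed to compound at 28C until 120 hpf (0.64% DMSO). Caudal fin malformation was scored present/absent by brightfield microscopy.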

[10] = Tanguay_ZF_120hpf_PIG_legacy: (Legacy) Oregon State University Tanguay Lab 120 Hour Post-fertilization zebrafish Assay for Pigmentation Malformation (AID 2283650)
In short: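 Brightfield scoring of pigmentation malformation at 120 hpf, recorded as binary present/absent per larva. Exposure: dechorionated 5D wild-type embryos, one per well, static from 6 hpf at 28C, final DMSO 0.64% (vol/vol). Dead embryos not scored.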

[11] = Tanguay_ZF_120hpf_OTIC_legacy: (Legacy) Oregon State University Tanguay Lab 120 Hour Post-fertilization zebrafish Assay for Otic Vesicle Malformation (AID 2283639)
In short: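 Wild-type zebrafish larvae, whole-embryo exposure from early stage to 120 hpf at 28C. Binary brightfield scoring of otic vesicle morphology, fitted in the positive direction against the DMSO baseline.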

[12] = Tanguay_ZF_120hpf_BRAI_legacy: (Legacy) Oregon State University Tanguay Lab 120 Hour Post-fertilization zebrafish Assay for Brain Malformation (AID 2283641)
In short: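 Tropical 5D wild-type zebrafish embryos were exposed statically in sealed, foil-covered plates at 28C until 120 hpf, with 0.64% (vol/vol) final DMSO. Brain malformation was scored present/absent by brightfield microscopy, relative to DMSO baseline.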

[13] = TOX21_p53_BLA_p2_viability: Viability Assessment in the Tox21 HCT-116 p53 Agonism Beta-lactamase Assay, Phase 2 (AID 2283591);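 note: compound exposure lasted 16 h at 37 °C; actives lower the ATP signal meaning cytotoxicity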
In short: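 HCT116 p53-bla cells, 4000/well, dosed after 5 h plating (217-fold dilution of DMSO stocks) and incubated 16 h at 37C. Viability taken as cellular ATP by CellTiter-Glo luminescence after 30 min RT; signal loss marks cytotoxicity.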

[14] = TOX21_p53_BLA_p3_viability: Viability Assessment in the Tox21 HCT-116 p53 Agonism Beta-lactamase Assay, Phase 3 (AID 2283593);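 note: cells exposed to compound for 16 h before reading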
In short: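 HCT116 cells, 4000/well, dosed 5 h after plating by pin transfer (217-fold dilution from DMSO stock) and incubated 16 h at 37C, 5% CO2. Viability read as ATP luminescence with CellTiter-Glo after 30 min at room temperature.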

[15] = TOX21_p53_BLA_p5_viability: Viability Assessment in the Tox21 HCT-116 p53 Agonism Beta-lactamase Assay, Phase 5 (AID 2283600)
In short: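 Luciferase-coupled ATP quantitation of cells treated for 16 h (37C, 5% CO2) with test chemicals delivered in DMSO via a 217-fold dilution; 4000 cells/well; reagent incubated 30 min at room temperature before luminescence reading.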

[16] = biological target: Cellular tumor antigen p53 (Homo sapiens) (UniProt P04637); experiment: TOX21_p53_BLA_p2_ratio: Tox21 HCT-116 p53 Agonism Beta-lactamase Assay, Ratio, Phase 2 (AID 2283592)
In short: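 Ratio endpoint: beta-lactamase cleavage of CCF4-AM, blue (460 nm) over green (530 nm). HCT116 reporter line; 16 h treatment, 37C; substrate 2 h RT.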

[17] = biological target: Cellular tumor antigen p53 (Homo sapiens) (UniProt P04637); experiment: TOX21_p53_BLA_p3_ratio: Tox21 HCT-116 p53 Agonism Beta-lactamase Assay, Ratio, Phase 3 (AID 2283596)
In short: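 Cells were seeded at 4000/well, rested 5 h at 37C, then dosed with DMSO compound solutions (217-fold dilution) for 16 h. CCF4-AM substrate was loaded for 2 h at room temperature, and the 460/530 nm emission ratio was fitted for gain of signal versus DMSO.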

[18] = biological target: Cellular tumor antigen p53 (Homo sapiens) (UniProt P04637); experiment: TOX21_p53_BLA_p5_ratio: Tox21 HCT-116 p53 Agonism Beta-lactamase Assay, Ratio, Phase 5 (AID 2283599)
In short: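 HCT-116 p53-bla cells (4000/well) plated 5 h, dosed with compound (217-fold DMSO dilution) for 16 h at 37 C; CCF4-AM substrate 2 h at room temperature. Activity is the 460/530 nm emission ratio (405 nm excitation), fitted in gain-of-signal direction versus DMSO.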

[19] = TOX21_p53_BLA_p4_viability: Viability Assessment in the Tox21 HCT-116 p53 Agonism Beta-lactamase Assay, Phase 4 (AID 2283597);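 note: hits lower the luminescence signal meaning cytotoxicity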
In short: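 Cytotoxicity was inferred from loss of CellTiter-Glo luminescence. HCT116 cells had been dosed with compounds after 5 h plating, incubated 16 h at 37C and 5% CO2, and exposed to the CCF4-AM substrate for 2 h.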

[20] = biological target: Cellular tumor antigen p53 (Homo sapiens) (UniProt P04637); experiment: TOX21_p53_BLA_p4_ratio: Tox21 HCT-116 p53 Agonism Beta-lactamase Assay, Ratio, Phase 4 (AID 2283601)
In short: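 HCT-116 p53 beta-lactamase reporter cells (4000/well) preincubated 5 h, then compound (217-fold dilution of DMSO stock) for 16 h at 37C. CCF4-AM substrate added 2 h at room temperature; 460/530 nm emission ratio fitted upward versus DMSO.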

Measured: AC50

Chain of Cellular tumor antigen p53 (Homo sapiens) (P04637 whole entry, looked up): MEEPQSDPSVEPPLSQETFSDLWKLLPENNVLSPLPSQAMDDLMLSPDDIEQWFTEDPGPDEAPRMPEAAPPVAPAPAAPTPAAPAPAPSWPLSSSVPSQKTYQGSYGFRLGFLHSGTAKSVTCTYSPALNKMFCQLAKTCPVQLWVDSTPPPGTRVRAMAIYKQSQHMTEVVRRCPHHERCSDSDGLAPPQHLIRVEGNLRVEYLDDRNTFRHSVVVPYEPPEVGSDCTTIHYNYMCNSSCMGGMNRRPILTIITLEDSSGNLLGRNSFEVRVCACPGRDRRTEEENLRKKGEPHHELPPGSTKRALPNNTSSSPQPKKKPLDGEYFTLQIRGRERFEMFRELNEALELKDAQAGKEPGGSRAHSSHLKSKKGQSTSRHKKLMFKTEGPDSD

CC(C)(C)c1ccc(O)cc1
active: [10] 25.2 µM
inactive: [1] | [2] | [3] | [4] | [5] | [6] | [7] | [8] | [9]

CCCCN(CCCC)SN(C)C(=O)Oc1cccc2c1OC(C)(C)C2
inactive: [1] | [2] | [4] | [5] | [11] | [12] | [7] | [8] | [9] | [10]

CSC(C)(C)C=NO
inactive: [1] | [2] | [3] | [4] | [5] | [11] | [6] | [12] | [7] | [8] | [9] | [10]

CCOc1ccc(C(C)(C)COCc2cccc(Oc3ccccc3)c2)cc1
inactive: [13] | [14] | [15] | [1] | [3] | [4] | [5] | [6] | [12] | [7] | [8] | [9] | [10]

Cc1ccc(O)cc1C
inactive: [1] | [2] | [3] | [4] | [5] | [6] | [7] | [8] | [9] | [10]

CCCCc1ccccc1
inactive: [1] | [2] | [3] | [4] | [5] | [11] | [6] | [12] | [7] | [8] | [9] | [10]

CCCCOCC1CO1 (stereo unspecified)
inactive: [16] | [17] | [18] | [15]

CCOP(=S)(OCC)SCSCC
inactive: [1] | [2] | [3] | [4] | [5] | [11] | [6] | [12] | [7] | [8] | [9] | [10]

CCN(CC)c1ccccc1
inactive: [13] | [14] | [17] | [19] | [18] | [15] | [20] | [1] | [4] | [11] | [6] | [12] | [7] | [9]

CC(=O)CCc1ccc2c(c1)OCO2
inactive: [16] | [17] | [18] | [15]
